Reference: ChEMBL document CHEMBL1157539, “Thousands of chemical starting points for antimalarial lead identification” (Nature, 2010)

Test system: HepG2
Test: GSK_TCMDC: Percent inhibition of human HepG2 cell line. Test compounds present at 10uM.
Assay type: functional

SMILES | Inhibition
Cc1cccc(C(O)CNc2ccnc(Nc3cccc(-c4csc(C)n4)c3)n2)c1 (stereo not drawn) | 29%
COc1ccc2ncc(Cl)c([C@@H](O)CN3CCC(NCc4cc5c(cn4)OCCO5)CC3)c2c1.Cl | 8%
CN(C)C(=O)c1cc(CNCc2ccccc2)ccc1-c1cccc(CNCc2ccc(-c3ccccc3)cc2)c1.O=C(O)C(F)(F)F | 27%
